TRHR enhancer = qHTS for Small Molecule Agonists and Allosteric Enhancers of Human TRH Receptor: Primary Screen for Enhancers | TRHR cells, fluo-8 calcium fluorescence, EC20 TRH enhancement | enhancement, % at 2 µM | hit rate 0.66% among 360,000; in the data active means enhancement above about 30%; further: 0% is about no effect
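TRHR-expressing cells loaded with fluo-8 calcium dye were read kinetically (ex 480/em 530) during compound addition, then stimulated with an EC20 of TRH (10 nM final). Enhancement of the Gq-mediated intracellular calcium response was scored.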
USP1-UAF1 inh = Inhibitors of USP1/UAF1: Primary Screen. Ubiquitin carboxyl-terminal hydrolase 1 (Homo sapiens), O94782. recombinant USP1/UAF1, Ub-Rhodamine cleavage fluorescence. Potency, µM (series often up to 57.1 µM), inactives show at the top dose activity change, negative = inhibition, usual class: inhibitors. hit rate 0.23% among 390,000; active means well fitted inhibition curve with a large enough effect; inconclusive means small, poorly fitted or top-dose-only effect; inactive means no such curve, though single readings can be large or run the other way; further: potency means the concentration at half of the fitted maximal effect; on the % scale 0 is the no-effect control and ±100 the full control effect; nearly all actives have a fitted effect of over 60% in size
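High-throughput fluorogenic screen: 1nM USP1/UAF1 complex, Ub-Rho substrate 150nM final, 50mM HEPES pH 7.8 with 0.5mM EDTA, 0.1 mg/ml BSA, 1mM TCEP and 0.01% Tween-20.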
D1 agonist = Allosteric Agonists of the Human D1 Dopamine Receptor: qHTS; AID 504660, 2011; activation, % at 2 µM; HEK293 T-REx D1 cells, calcium flux, agonist mode; D(1A) dopamine receptor (Homo sapiens), P21728; hit rate 1% among 360,000; further: 0% is about no effect
Target sequence (P21728 whole entry, looked up): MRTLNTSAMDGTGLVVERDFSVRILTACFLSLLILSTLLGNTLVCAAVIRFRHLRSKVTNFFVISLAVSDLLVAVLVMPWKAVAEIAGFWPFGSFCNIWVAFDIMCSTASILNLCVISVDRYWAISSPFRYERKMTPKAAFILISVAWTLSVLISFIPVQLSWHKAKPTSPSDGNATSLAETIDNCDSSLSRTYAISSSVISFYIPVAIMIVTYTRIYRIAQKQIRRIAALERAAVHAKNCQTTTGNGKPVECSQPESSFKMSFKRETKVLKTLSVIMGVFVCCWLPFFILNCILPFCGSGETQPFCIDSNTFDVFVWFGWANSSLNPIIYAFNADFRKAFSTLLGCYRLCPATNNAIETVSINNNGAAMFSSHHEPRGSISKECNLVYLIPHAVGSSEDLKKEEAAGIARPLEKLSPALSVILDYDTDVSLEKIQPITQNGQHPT
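Inducible HEK293 T-REx D1 cells, force-coupled to calcium signalling, were plated at 4000 cells/well with tetracycline and held overnight at 30 C. After no-wash calcium dye loading, compound-evoked calcium rise over 180 s flagged agonists.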
D1 antag = Antagonist of Human D 1 Dopamine Receptor: qHTS; AID 504652, 2011; hit rate 3.2% among 360,000; HEK293 TREx D1 cells, calcium flux, dopamine EC80; stronger effect = lower value; activity change, negative = inhibition, % at 10 µM; D(1A) dopamine receptor (Homo sapiens), P21728; in the data active means activity change below about -30%; further: on the % scale 0 is the no-effect control and ±100 the full control effect
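Using tetracycline-induced force-coupled D1 Hek293 cells and a calcium dye, signals were followed for 180 s after compound, then for 180 s after EC80 dopamine, to detect inhibitors.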
TRHR agonist = qHTS for Small Molecule Agonists and Allosteric Enhancers of Human TRH Receptor: Primary Screen for Agonists | Thyrotropin-releasing hormone receptor (Homo sapiens), P34981 | TRHR cells, calcium flux fluo-8, FDSS agonist mode | activation, % at 2 µM | hit rate 0.18% among 360,000 | AID 493084, 2011; further: 0% is about no effect
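TRHR-expressing cells, plated overnight in medium with 10% serum, were loaded with fluo-8 calcium dye at room temperature. After a 10 s baseline, library compound was pin-added and calcium release was recorded kinetically (ex 480/em 530) as agonist response.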
D1 potentiator = Potentiators of Human D1 Dopamine Receptor: qHTS; D(1A) dopamine receptor (Homo sapiens), P21728; HEK293 TREx D1 cells, calcium flux, dopamine EC20 potentiation; potentiation, % at 10 µM; hit rate 0.036% among 360,000; AID 504651, 2011; in the data active means potentiation above about 30%; further: 0% is about no effect
* marks the source's active call; other numbers are inactive results; ? = inconclusive; nt = not tested or not shown. Sampled rows, rich in hits. Any-hit rate of the full collection: about 4.4%. Unless noted, no stated cut-off is given here; in the data, active means activation above about 30%; inactive means the rest.

SMILES	TRHR enhancer	USP1-UAF1 inh	D1 agonist	D1 antag	TRHR agonist	D1 potentiator
Fc1ccc(CCNCc2ccc(Cl)c(Cl)c2)cc1	3	-4%	10	-15	1	-2
CCCCn1c(NC(=O)c2ccc(Br)o2)c(C(=O)OCC)c2nc3ccccc3nc21	-8	25µM*	0	-6	0	2
O=C(COc1ccccc1)c1cn(Cc2ccccc2)c2ccccc12	7	-24%	30*	-21	3	-9
CC1(C)OC(c2ccccc2)=C/C(=C/C=C2C(=O)NC(=S)NC2=O)O1	-9	-42%	25	13	11	8
COC(=O)c1ccc(NC(=O)c2cccn(Cc3ccccc3C)c2=O)cc1	-3	-3%	2	2	1	6
CNC(=O)c1cccn(Cc2cc(C(F)(F)F)cc(C(F)(F)F)c2)c1=O	-9	-19%	30*	1	2	-1
CC(C(=O)c1ccc2ccccc2c1)N1CCCCC1 (stereo unspecified)	0	-10%	1	-2	0	-2
O=C1NC(=O)N(c2ccccc2)C(=O)/C1=C\c1ccc([N+](=O)[O-])s1	6	18µM*	7	1	2	8
Clc1ccc(CNC2CN3CCC2CC3)cc1 (stereo unspecified)	2	-14%	4	-75*	0	-8
NC(=O)CSc1nnc([C@@H](N)Cc2c[nH]c3ccccc23)o1	-5	-14%	6	-44*	0	-5
CN1CCC(c2c[nH]c3ccccc23)C1 (stereo unspecified)	13	-7%	6	-32*	-2	-5
CC(C)c1ccc(NC(=O)C2CCN(S(=O)(=O)c3ccc(Br)s3)CC2)cc1	-4	?	2	-20	0	-1
CN1[C@@H]2CC[C@H]1CC(OC1c3ccccc3CCc3ccccc31)C2 (stereo partly specified)	2	-9%	44*	-43*	-1	3
C[n+]1c(-c2ccccc2)c2cc(N)ccc2c2ccc(N)cc21	-6	?	27	1	5	-6
Cn1cc(C=C2C(=O)NC(=O)NC2=O)c2ccccc21	-1	28µM*	13	2	-1	-4
COc1ccccc1C1Nc2ccccc2-n2c(-c3ccccc3)c3c(=O)n(C)c(=O)n(C)c3c21 (stereo unspecified)	-3	?	1	-15	0	-3
CN1CCN(Cc2ccc3ccccc3c2)CC1	-7	-4%	8	2	0	-2
CCN(CC)C(=O)c1ccc(NC(=O)c2cccc(S(=O)(=O)N3CCN(Cc4ccccc4)CC3)c2)cc1	-2	-17%	5	-32*	0	-7
CCCCCc1nc2c(c(=O)c3ccccc3n2C)c(=O)n1C1CCCCCC1	-7	?	191*	-55*	23	7
Oc1ccc2c3c1OC1c4[nH]c5ccccc5c4C[C@@]4(O)C(C2)N(CC2CC2)CC[C@]314 (stereo partly specified)	nt	-30%	nt	nt	nt	nt
N#Cc1c(/N=C/c2ccc(O)cc2O)sc2c1C1CCN2CC1	9	?	34*	-22	11	-3
CN1C[C@H](C(=O)N[C@]2(C)O[C@@]3(O)[C@@H]4CCCN4C(=O)[C@H](Cc4ccccc4)N3C2=O)CC2c3cccc4[nH]cc(c34)C[C@H]21 (stereo partly specified)	5	?	1	-62*	-1	-7
COCCNC(=O)c1c(NC(=O)c2ccco2)n(Cc2ccccc2)c2nc3ccccc3nc12	2	-19%	5	23	7	0
CC(C)c1ccc(OCC(=O)N2CCN(CCc3ccncc3)CC2)cc1	-8	6%	2	-7	0	0
O=C(Cn1nc(-c2ccc(Cl)cc2)ccc1=O)N1CCC2(CC1)OCCO2	-5	-21%	-2	-35*	-1	-7

From PubChem
